# This is part of a sample that, as a whole, favours compounds with a hit. Of some 83,000 tested, about 20% had one in any assay.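 Results are percent growth after 48 hours of single-concentration exposure. 100 means growth as in untreated cells, lower positive values show inhibition; negative values down to -100 show cell death.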 A number with no mark means an inactive call. Calls of active or inactive are those of the source. How the source made its calls: active means growth percent below 10; inactive means the rest.
# Test system: OVCAR-8 ovarian
# Experiment: NCI-60 one-dose screen, 48 h (100 = growth as untreated, 0 = no growth, -100 = all killed)
# Settings: 10 µM unless noted
row,Structure (SMILES),growth
1,Nc1ncccc1O,81%
2,CC1(C)CC[C@]2(CO)CC[C@]3(C)[C@](O)([C@H](O)C[C@@H]4[C@@]5(C)CCCNC(C)(C)[C@@H]5CC[C@]43C)[C@@H]2C1,101%
3,CN(C)CCC(=O)C1CC1,106%
4,CCCc1cc(=O)oc2c(C(=O)CC(C)C)c(O)c(CC=C(C)C)c(O)c12,22.3%
5,CSc1ccc2c3c(n(CCCn4ccnc4)c(=O)c2c1)-c1ccccc1C3=O,40.2%
6,O=c1oc2ccccc2cc1-c1nn(-c2ccccc2)cc1-c1nn[nH]n1,104%
7,COc1ccc(-c2cc(C(=O)N3N=C(c4ccc(N)cc4)CC3c3ccc(Cl)cc3)c3ccccc3n2)cc1 (stereo not drawn),14.2%
8,COc1cc(/C=C/c2cn[nH]c2-c2ccc(C)cc2)cc(OC)c1OC,32.8%
9,COc1ccc(Nc2ncc(I)c(NCCCNC(=O)C3CCC3)n2)cc1,19.3%
10,CN1CCOCCN(C)Cc2ccc3ccc(cc3c2)CN(C)CCOCCN(C)Cc2ccc3ccc(cc3c2)C1,103%
11,S=c1ccnc[nH]1,100%
12,c1ccc2cc(Cn3cc(CSc4nc5ccccc5s4)nn3)ccc2c1,90.7%
13,O=C(O)c1cn(C2CC2)c2cc(N3CCN(C(=O)N4CCOCC4)CC3)c(F)cc2c1=O,104%
14,O=C(NCCN1CCOCC1)OCc1ccc2c(Cl)cc(Cl)c(O)c2n1,49.2%
15,O=C(/C=C/c1ccccc1)c1ccc(-n2cc(CN3CCN(c4cc5c(cc4F)c(=O)c(C(=O)O)cn5C4CC4)CC3)nn2)cc1,62%
16,Cc1cc(NCCCNc2ccnc3cc(Cl)ccc23)nc(Nc2ccc(C(=O)N3CCCCC3)cc2)n1,25.4%
17,CC/C(=C(/c1ccc(O)cc1)c1ccc(OCCN2CCCCC2)cc1)c1ccc(OC)cc1,91.5%
18,O=C(Nc1cccnc1Nc1ccccc1)c1cn(Cc2cccc(Oc3ccccc3)c2)nn1,71.4%
19,Clc1cccc(C2Cc3cnccc3-c3[nH]c4ccncc4c32)c1 (stereo not drawn),56.4%
20,C=C1C(=O)O[C@H]2[C@H]1CC/C(COC(=O)NCc1ccc(Cn3c(=O)sn(-c4ccccc4)c3=O)cc1)=C\CC[C@@]1(C)O[C@@H]21,42%
21,O=C(NCCCCCCNC(=O)OCc1ccc2c(Cl)cc(Cl)c(O)c2n1)OCc1ccc2c(Cl)cc(Cl)c(O)c2n1,-32.6% (active)
22,C/C(Cc1ccc(Cl)cc1)=C(\c1ccc(OCCN2CCCCCC2)cc1)c1ccc(OC(=O)c2ccccc2)cc1,34.5%
23,CC(O)CNC(Cc1ccccc1)c1ccc2c(c1)OCO2 (stereo not drawn),97.1%
24,OC1(c2ccccc2)c2ccccc2N(c2ccccc2)c2ccc(Cl)cc21 (stereo not drawn),-45% (active)
25,O=C(Cc1ccc(/C=C/C(=O)c2ncc[nH]2)cc1)Nc1cc(F)c(F)c(F)c1,41.7%
26,C/C(=N\Nc1ccccc1)c1ccc(NC2=CC(=O)c3ccccc3C2=O)cc1,59.8%
27,O=S(=O)(Nc1ccc2ccccc2c1)c1ccc(-c2cnc(C3CC3)o2)cc1,24.6%
28,O=c1c2ccccc2n(C[C@H]2CO2)c2ccccc12,4.1% (active)

# Source: PubChem BioAssay (NCI)
